Laboratory results: the supplement of paper PMC12645437, “Orthogonal IMiD-Degron Pairs Induce Selective Protein Degradation in Cells” (ACS Chemical Biology, 2025)
In all, about 8,300 sequences were measured (“log2 fold change of degron read counts, EGFP-low vs EGFP+ sorted cells (limma voom), compound-induced degradation”: median about -1.1, highest 2% from about 3.2 on). The entries come from a sample that favours the highest values as a whole.

T1: CRBN, Q96SW2
T1 chain: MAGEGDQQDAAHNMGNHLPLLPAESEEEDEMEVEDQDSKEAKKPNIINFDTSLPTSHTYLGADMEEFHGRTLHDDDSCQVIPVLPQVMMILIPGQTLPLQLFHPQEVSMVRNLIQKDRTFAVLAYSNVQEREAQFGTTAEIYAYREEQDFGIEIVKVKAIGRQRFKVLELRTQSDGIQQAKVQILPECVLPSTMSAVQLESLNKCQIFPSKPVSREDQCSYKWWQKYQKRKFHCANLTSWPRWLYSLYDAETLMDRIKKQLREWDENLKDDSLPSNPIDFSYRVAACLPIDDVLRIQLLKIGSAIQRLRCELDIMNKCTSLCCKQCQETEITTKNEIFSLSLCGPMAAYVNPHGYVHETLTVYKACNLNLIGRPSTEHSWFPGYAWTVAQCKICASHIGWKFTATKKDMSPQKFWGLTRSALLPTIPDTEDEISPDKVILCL


Molecular target: T1, CRBN, Q96SW2
Assay: log2 fold change of degron read counts, EGFP-low vs EGFP+ sorted cells (limma voom), compound-induced degradation; higher = more compound-induced degradation of the degron-EGFP fusion; degrons are variants of IKZF1/3 zinc finger 2; compound dose not given here
Settings: Jurkat, 18 h
[1] = compound: compound 19 (5-tert-butyl-thalidomide)
[2] = compound: compound 22 (5-morpholino-thalidomide)
[3] = compound: compound 33 (diphenyl IMiD analogue)
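Also: pooled lentiviral library of zinc finger degron-EGFP fusions in mCherry-positive Jurkat cells, FACS-sorted after compound exposure, with degron abundance counted by next-generation sequencing.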

Row | Sequence | log2 fold change of degron read counts [1] | log2 fold change of degron read counts [2] | log2 fold change of degron read counts [3] | log2 fold change of degron read counts (compound: thalidomide)
1 | FFCDQCGAEFTQKGNLLRHIKL [46F_47F_49D_50Q_52G_53A_54E_55F_67L_, Q9UKT9] | -0.653 | -1.5 | -2.48 | -2.75
2 | FACPVCGAFFTQKGNLLRHIKL [46F_47A_49P_50V_52G_53A_54F_55F_67L_, Q9UKT9] | 1.92 | -0.0365 | 0.632 | -0.719
3 | FECPICGHEFTQKGNLLRHIKL [46F_47E_49P_50I_52G_53H_54E_55F_67L_, Q9UKT9] | -3.46 | -3.29 | -1.58 | -1.82
4 | FLCEICGRRFTQKGNLLRHIKL [46F_47L_49E_50I_52G_53R_54R_55F_67L_, Q9UKT9] | -1.65 | -2.28 | -1.89 | -0.0712
5 | FLCNVCGASFTQKGNLLRHIKL [46F_47L_49N_50V_52G_53A_54S_55F_67L_, Q9UKT9] | -1.47 | -1.87 | -0.611 | -0.827
6 | FFCPICGHEFTQKGNLLRHIKL [46F_47F_49P_50I_52G_53H_54E_55F_67L_, Q9UKT9] | -1.46 | -1.37 | -1.31 | -1.41
7 | FMCNVCGAMFTQKGNLLRHIKL [46F_47M_49N_50V_52G_53A_54M_55F_67L_, Q9UKT9] | -2.09 | -2.13 | 0.122 | -1.26
8 | FTCNVCGALFTQKGNLLRHIKL [46F_47T_49N_50V_52G_53A_54L_55F_67L_, Q9UKT9] | -2.25 | -1.98 | -0.325 | -1.1
9 | FKCDICGAGFTQKGNLLRHIKL [46F_47K_49D_50I_52G_53A_54G_55F_67L_, Q9UKT9] | 0.734 | -1.83 | -2.3 | -1.43
10 | FLCNICGAAFTQKGNLLRHIKL [46F_47L_49N_50I_52G_53A_54A_55F_67L_, Q9UKT9] | -0.363 | -1.33 | 0.248 | 0.231
11 | FRCPICGRMFTQKGNLLRHIKL [46F_47R_49P_50I_52G_53R_54M_55F_67L_, Q9UKT9] | -1.98 | -1.28 | -0.201 | 0.319
12 | FHCNQCGHNFTQKGNLLRHIKL [46F_47H_49N_50Q_52G_53H_54N_55F_67L_, Q9UKT9] | -2.43 | -3.18 | -2.46 | -2.52
13 | FVCNICGAYFTQKGNLLRHIKL [46F_47V_49N_50I_52G_53A_54Y_55F_67L_, Q9UKT9] | -0.917 | -0.227 | 1.05 | 1.24
14 | FSCEQCGAHFTQKGNLLRHIKL [46F_47S_49E_50Q_52G_53A_54H_55F_67L_, Q9UKT9] | -1.34 | -2.19 | -1.26 | -1.95
15 | FICPVCGACFTQKGNLLRHIKL [46F_47I_49P_50V_52G_53A_54C_55F_67L_, Q9UKT9] | -0.981 | 2.06 | 2.04 | 2.16
16 | FTCPVCGACFTQKGNLLRHIKL [46F_47T_49P_50V_52G_53A_54C_55F_67L_, Q9UKT9] | 0.948 | 2.51 | 2.73 | 3.33
17 | FECPVCGACFTQKGNLLRHIKL [46F_47E_49P_50V_52G_53A_54C_55F_67L_, Q9UKT9] | 0.122 | -0.609 | 2.52 | 2.75
18 | FQCDICGAHFTQKGNLLRHIKL [46F_47Q_49D_50I_52G_53A_54H_55F_67L_, Q9UKT9] | -1.42 | -0.152 | -0.605 | 1.82
19 | FECDICGAHFTQKGNLLRHIKL [46F_47E_49D_50I_52G_53A_54H_55F_67L_, Q9UKT9] | -1.93 | -3.04 | -0.896 | -0.791
20 | FWCDICGAHFTQKGNLLRHIKL [46F_47W_49D_50I_52G_53A_54H_55F_67L_, Q9UKT9] | 2.34 | 3.41 | 0.744 | -0.669
21 | FNCDICGAHFTQKGNLLRHIKL [46F_47N_49D_50I_52G_53A_54H_55F_67L_, Q9UKT9] | 0.871 | -0.896 | -1.51 | -1.76
22 | FCCDICGAHFTQKGNLLRHIKL [46F_47C_49D_50I_52G_53A_54H_55F_67L_, Q9UKT9] | 0.131 | -0.464 | -0.191 | -0.916
23 | FYCDICGAHFTQKGNLLRHIKL [46F_47Y_49D_50I_52G_53A_54H_55F_67L_, Q9UKT9] | 2.51 | 3.38 | 0.931 | -1.03
